# Experimental data reported in PubChem BioAssay (NCI).
# This is part of a sample that, as a whole, favours compounds with a hit. Of some 83,000 tested, about 20% had one in any assay.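 Single-concentration screen, 48 h exposure, 96-well plates. Endpoint: percent growth. Below 10 = active.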 Values without a mark were called inactive. Active and inactive are the calls of the source.
# System: MOLT-4 leukemia
# Assay: NCI-60 one-dose screen, 48 h (100 = growth as untreated, 0 = no growth, -100 = all killed)
# Conditions: 10 µM unless noted
# Method: Growth inhibition of the MOLT-4 human tumor cell line is measured as a screen for anti-cancer activity. Cells are grown in 96 well plates and exposed to the test compound for 48 hours. Compounds are tested at a single concentration, which is 10^-5 M for most compounds. The reported endpoint is percent growth (GI% or GIPRCNT), where numbers from 0 - 100% represent growth inhibition, and numbers from -100% - 0 represent cell death. For example, a value of 40 represents 60% growth inhibition. A value of 0 means no net growth occurred over the course of the experiment. A value of -40 indicates 40% of cells at the beginning of the experiment died by the end of the experiment. A value of -100 means all cells are dead at the end of the experiment.
# NCI-60 Human Tumor Cell Lines Screen was performed using the standard one-dose NCI protocol, which is described in more detail at https://dtp.cancer.gov/discovery_development/nci-60/default.htm.
# Compounds with GIPRCNT values below 10 were considered active. Activity score was based on GIPRCNT using the following formula: […]
# Score is 0 for GIPRCNT values of 100 or above, 50 for GIPRCNT values of 0, and 100 for GIPRCNT values of -100.
row,SMILES,growth
1,COc1cc(C(=O)/C=C/c2c(-c3cccs3)nc3sc(C)cn23)cc(OC)c1OC,-2.47% (active)
2,O=C(Cn1cc(CSc2nc3ccccc3o2)nn1)Nc1ccc([N+](=O)[O-])cc1,94.1%
3,c1ccc(-c2cn3nc(-c4c[nH]c5ccccc45)sc3n2)cc1,83.9%
4,CC(=O)c1c(/C=C/c2ccc(C)cc2)c2ccccc2[nH]c1=O,87.1%
5,COCCn1cc(-c2nc(-c3cc4cccnc4n3C)cs2)c2cc(OC)ccc21,48.5%
6,CCCCCCCC/C=C\CCCCCCCCOc1ccc(CC(=O)NCC[N+]2(C)CCCC2)cc1,68.4%
7,Nc1ncc(-c2ccc3ncnc(N4CCc5ccc(Cl)cc54)c3c2)cn1,-39% (active)
8,CCC(C)C(N)C(=O)NC(CC(C)C)C(=O)N1CCCC1C(=O)NC(Cc1c[nH]c2ccccc12)C(=O)NC(CCCCN)C(=O)NC(Cc1c[nH]c2ccccc12)C(=O)N1CCCC1C(=O)NC(Cc1c[nH]c2ccccc12)C(=O)NC(Cc1c[nH]c2ccccc12)C(=O)N1CCCC1C(=O)NC(Cc1c[nH]c2ccccc12)C(=O)NC(CCCNC(=N)N)C(=O)NC(CCCNC(=N)N)C(N)=O (stereo not given),-28.2% (active)
9,Fc1ccc(/C=C/c2cc(/C=C/c3ccc(F)cc3)n(-c3cc(F)cc(F)c3)n2)cc1,103%
10,COC(=O)c1c(C(=O)OC)c2ccc3c4ncccc4ccc3n2c1C(=O)c1ccc(C)cc1,73.3%
11,O=C(/C=C/c1ccc([N+](=O)[O-])cc1)c1cccc(Nc2nc(Nc3ccccc3)nc(Nc3ccccc3)n2)c1,46.4%
12,O=C1NC(=O)C(=Cc2cc(-c3ccc(Cl)cc3)n(-c3ccccc3)n2)C(=O)N1,92.4%
13,N#Cc1nn(-c2ccccn2)c(N)c1C#N,92.9%
14,COc1ccc(C2CC(=O)Oc3c(OC)c4c(c(OC)c32)OCO4)cc1 (stereo not given),96.3%
15,COc1nc2ccccc2cc1/C=[N+](\[O-])c1ccccc1,29.5%
16,O=C(CNc1ncco1)Nc1ccc(S(=O)(=O)c2ccc(NC(=O)CNc3ncco3)cc2)cc1,5.92% (active)
17,C=C(C[n+]1ccccc1)[C@@H]1CC[C@]2(C(=O)OC)CC[C@]3(C)[C@H](CC[C@@H]4[C@@]5(C)CCC(=O)C(C)(C)[C@@H]5CC[C@]43C)[C@@H]12,78.9%
18,O=c1c(/C=C/c2c(O)ccc3ccccc23)nnc2sc(-c3cccc([N+](=O)[O-])c3)nn12,25.9%
19,CN1/C(=C/C=C/c2n(Cc3ccc4ccccc4c3)c(Cl)c(Cl)[n+]2Cc2ccc3ccccc3c2)Oc2ccccc21,91.1%
20,COc1cc2c(cc1OC)CC[N+](CCC[N+](C)(C)C)=C2,91.6%

row,SMILES,growth
1,Cc1[nH]c(C(=O)Nc2ccc(C(N)=O)cc2OC(C)C)c(Cl)c1Cl,89.2%
2,CCN(CC)CCCNC(=O)c1c2c(n3ccccc13)C(=O)c1ncccc1C2=O,-40.6% (active)
3,C#CCOc1cccc(Nc2ncnc3c(NC(=O)CCl)cccc23)c1,-12.7% (active)
4,COc1cc(/C=C/C(=O)c2ccc(-n3cc(CN4CCN(c5cc6c(cc5F)c(=O)c(C(=O)O)cn6C5CC5)CC4)nn3)cc2)cc(OC)c1OC,80.4%
5,Cc1cc(=O)oc2cc(Oc3nc(-c4ccccc4)cn4c(-c5ccccc5)cnc34)ccc12,58.5%
6,CC1(C)CC[C@]2(CO)CC[C@]3(C)C(=CC[C@@H]4[C@@]5(C)CCNCC(C)(C)[C@@H]5CC[C@]43C)[C@@H]2C1,49.3%
7,CC(C)(C)c1ccc(C(=O)Nc2sc3c(c2C#N)CCC(=O)C3)cc1,10.6%
8,CCN1C(=O)N(CC)C2C1NC(=S)N2/N=C/C=C/c1cccs1 (stereo not given),20.4%
9,C#Cc1cccc(Nc2ncnc3ccc(-c4cnc(Cl)c(NS(C)(=O)=O)c4)cc23)c1,-11.7% (active)
10,CC(C)(C)n1cc(-c2ccnc(NCCNS(=O)(=O)c3ccc(Br)cc3)c2)c(-c2cccc(O)c2)n1,12.9%
11,CCN(CC)CCN1C(=O)c2c(c(C)c3c(oc4cc(OC)ccc43)c2C)C1=O,61.1%
12,C/C(=N\NC(=O)c1ccc(C(C)(C)C)cc1)c1ccc(O)cc1O,18.2%
13,CCN1CCN(c2nc(NNC(=O)c3ccc(OC)cc3)nc(N3CCN(C(c4ccccc4)c4ccccc4)CC3)n2)CC1,16.3%
14,Cc1ccc(S(=O)(=O)c2nc(-c3ccccc3)oc2S(C)=O)cc1 (stereo not given),-29.5% (active)
15,COc1ccc(-c2cc(-c3ccc(N(C)C)cc3)nc(NC(=O)c3cccnc3)n2)cc1,98%
16,CCN1C(=O)N(CC)C2C1NN=c1s/c(=C\c3ccc([N+](=O)[O-])cc3)c(=O)n12 (stereo not given),15.8%
17,CC(C)(C)[C@H](OCc1cn([C@H]2C[C@@H](O)[C@@H](CO)O2)c(=O)[nH]c1=O)c1ccc(C#Cc2ccccc2)cc1[N+](=O)[O-],57.6%
18,Clc1ccc2c(NCCCn3cnc4c(N5CCCC5)nc(Cl)nc43)ccnc2c1,92.3%
19,COCCNC(=O)Cc1cc(-c2ccc(Cl)cc2)n(-c2ccccc2)c1C,90%
20,O=C1C=CC2(O)OC(c3ccccc3)CC(=O)C2=C1O (stereo not given),77.8%
